Reference: paper PMC4336329 (PLoS ONE, 2015)
About 14,000 (4.5%) of roughly 310,000 compounds showed an effect of 50% or more. The effect is printed as a negative number. The sample holds strong results, similar compounds and a random draw of the others, so the mix is not that of the screen.

The compounds below were run against human ether-à-go-go-related gene (hERG) potassium channel (human, UniProt Q12809) (assay: primary screen, population patch clamp on CHO cells stably expressing hERG; higher = less effect of the substance).
Sequence of human ether-à-go-go-related gene (hERG) potassium channel (Q12809 whole entry, looked up): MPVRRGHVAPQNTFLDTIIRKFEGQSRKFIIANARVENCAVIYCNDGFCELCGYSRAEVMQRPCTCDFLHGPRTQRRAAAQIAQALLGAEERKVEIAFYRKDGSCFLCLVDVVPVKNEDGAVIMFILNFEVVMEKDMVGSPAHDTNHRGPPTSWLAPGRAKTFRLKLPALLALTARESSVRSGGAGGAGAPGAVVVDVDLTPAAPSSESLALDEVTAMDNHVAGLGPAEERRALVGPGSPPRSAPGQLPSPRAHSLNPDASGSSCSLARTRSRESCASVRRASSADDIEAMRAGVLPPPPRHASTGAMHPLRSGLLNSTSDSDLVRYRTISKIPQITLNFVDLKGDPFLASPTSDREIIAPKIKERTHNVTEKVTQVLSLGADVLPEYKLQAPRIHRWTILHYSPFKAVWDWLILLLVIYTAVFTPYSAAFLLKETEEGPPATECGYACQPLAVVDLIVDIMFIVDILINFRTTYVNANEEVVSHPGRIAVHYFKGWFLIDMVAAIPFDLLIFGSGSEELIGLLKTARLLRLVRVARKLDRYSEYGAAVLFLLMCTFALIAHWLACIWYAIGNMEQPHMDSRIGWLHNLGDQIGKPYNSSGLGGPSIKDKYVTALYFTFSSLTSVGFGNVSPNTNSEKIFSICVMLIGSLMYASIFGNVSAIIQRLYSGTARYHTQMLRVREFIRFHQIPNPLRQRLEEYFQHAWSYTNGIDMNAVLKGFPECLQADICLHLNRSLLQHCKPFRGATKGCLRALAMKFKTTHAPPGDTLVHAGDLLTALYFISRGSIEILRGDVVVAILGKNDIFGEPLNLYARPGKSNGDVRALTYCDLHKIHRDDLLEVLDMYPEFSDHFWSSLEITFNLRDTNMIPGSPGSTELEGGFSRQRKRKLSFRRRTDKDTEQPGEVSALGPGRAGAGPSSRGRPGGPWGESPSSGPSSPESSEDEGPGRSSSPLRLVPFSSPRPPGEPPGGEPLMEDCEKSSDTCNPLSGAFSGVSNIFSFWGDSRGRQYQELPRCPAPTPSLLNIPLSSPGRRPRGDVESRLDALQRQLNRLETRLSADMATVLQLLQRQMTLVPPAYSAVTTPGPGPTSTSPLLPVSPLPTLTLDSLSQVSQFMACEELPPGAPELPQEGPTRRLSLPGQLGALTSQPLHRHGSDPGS
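Further: peak tail current of the secondary pulse compared with the same well before compound.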

Going from `COc1ccc2c(c1)[C@@H]1[C@H](CO2)[C@H](c2ccccc2)[C@]2(C)C(=O)NCC(=O)N12` to `COc1ccc(-c2cc(C(=O)c3c(N)n(C)c(=O)n(C)c3=O)c3ccccc3n2)cc1`, the “hERG current change (%, negative = inhibition) at 10uM” value falls from 4.48% to -15.5%.

Compared with `CC(Cc1cccs1)NC(=S)Nc1ccc(Cl)cc1` (centres unmarked), `O=C(NCCNc1ccc([N+](=O)[O-])cc1)c1ccco1` is lower in “hERG current change (%, negative = inhibition) at 10uM” value: 14.6% for the first, -23.7% for the second.

First: COC(=O)c1c(C)[nH]c(C=O)c1-c1ccccc1
Second: Cc1c(Br)c([N+](=O)[O-])nn1CCCC(=O)NC(C)c1ccccc1 (centres unmarked)
The “hERG current change (%, negative = inhibition) at 10uM” value of the first is higher: 10.3% for the first, -16.2% for the second.

Going from `Cc1ccc(NC(=O)c2ccc(Oc3ncccn3)cc2)cc1` to `COc1cccc(NC(=O)c2ccc(OC(F)(F)F)cc2)c1`, the “hERG current change (%, negative = inhibition) at 10uM” value falls from 12.2% to 1.07%.

Going from `CN(C)CC(CCCCC(CN(C)C)C(=O)c1ccccc1)C(=O)c1ccccc1` (centres unmarked) to `O=S(=O)(NC(=NC1CCCCC1)c1ccccc1)c1ccccc1`, the “hERG current change (%, negative = inhibition) at 10uM” value falls from 9.78% to -14.7%.

First: O=C(Nc1ccc(Br)cc1)c1cccc(OC(=S)N2CCOCC2)c1
Second: O=C(Nc1c2c(nn1-c1ccccc1)CS(=O)(=O)C2)c1ccccc1Br
The “hERG current change (%, negative = inhibition) at 10uM” value of the first is higher: 17% for the first, -0.51% for the second.

Going from `COc1nnc(-c2ccc(C)c(S(=O)(=O)NC(C)(C)CO)c2)c2ccccc12` to `CCNS(=O)(=O)c1cc(-c2nnc(OC)c3ccccc23)ccc1C`, the “hERG current change (%, negative = inhibition) at 10uM” value falls from -15.9% to -37.3%.

First: Cc1ccc(-c2nnc(N3CCCCC3)c3ccccc23)cc1S(=O)(=O)NCC1CCCO1 (centres unmarked)
Second: COc1nnc(-c2ccc(C)c(S(=O)(=O)NCC3CCCO3)c2)c2ccccc12 (centres unmarked)
The “hERG current change (%, negative = inhibition) at 10uM” value of the first is higher: -16% for the first, -69.5% for the second.

Compared with `COc1nnc(-c2ccc(C)c(S(=O)(=O)NCCO)c2)c2ccccc12`, `COc1nnc(-c2ccc(C)c(S(N)(=O)=O)c2)c2ccccc12` is higher in “hERG current change (%, negative = inhibition) at 10uM” value: -14.6% for the first, 4.8% for the second.

Compared with `Cc1ccc(-c2nnc(Nc3ccccc3)c3ccccc23)cc1S(=O)(=O)NCC1CCCO1` (centres unmarked), `c1ccc(-c2nnc(OCC3CCCO3)c3ccccc23)cc1` (centres unmarked) is higher in “hERG current change (%, negative = inhibition) at 10uM” value: -40.5% for the first, -10.8% for the second.

First: Cc1ccc(-c2nnc(OCC3CCCO3)c3ccccc23)cc1 (centres unmarked)
Second: Cc1ccc(Oc2nnc(-c3ccc(C)cc3)c3ccccc23)cc1
The “hERG current change (%, negative = inhibition) at 10uM” value of the first is lower: -65.2% for the first, 2.75% for the second.

Compared with `COc1nnc(-c2ccc(C)c(S(=O)(=O)NC(C)C)c2)c2ccccc12`, `COc1nnc(-c2ccc(C)c(S(=O)(=O)N(C)C)c2)c2ccccc12` is lower in “hERG current change (%, negative = inhibition) at 10uM” value: -52.8% for the first, -77.6% for the second.

First: CC(C)CNC(=S)NC(=O)c1ccc(Cl)cc1Cl
Second: CC(C)C(NC(=O)CCNC(=O)c1ccccc1Cl)c1nc2ccccc2[nH]1 (centres unmarked)
The “hERG current change (%, negative = inhibition) at 10uM” value of the first is higher: 3.88% for the first, -9.36% for the second.

Compared with `Br.Cc1cccc(N2C(=O)SC(SC(=Nc3ccccc3)Nc3ccccc3)C2=O)c1` (centres unmarked), `Cc1ccc(S(=O)(=O)NC(=NC2CCCCC2)c2ccccc2)cc1` is lower in “hERG current change (%, negative = inhibition) at 10uM” value: 15.3% for the first, -55.2% for the second.

First: COc1ccccc1C(c1nnnn1C(C)(C)C)N1CCCCCC1 (centres unmarked)
Second: O=C(NCc1ccccc1Cl)C1CCCN(c2ncnc3c2nc2n3CCCCC2)C1 (centres unmarked)
The “hERG current change (%, negative = inhibition) at 10uM” value of the first is higher: -20.9% for the first, -60.8% for the second.

Going from `COc1ccc(NC(=O)CN(C)S(=O)(=O)c2ccc3c(c2)n(C)c(=O)c(=O)n3C)cc1` to `Cc1ccc(S(=O)(=O)NC(=NC2CCCCC2)c2ccc(F)cc2)cc1`, the “hERG current change (%, negative = inhibition) at 10uM” value falls from 14% to -4.09%.

First: COc1ccc(CSc2nc3ccccc3c(=O)[nH]2)cc1F
Second: Cn1c(Cc2csc(N)n2)nnc1SCC(=O)NCc1ccccc1
The “hERG current change (%, negative = inhibition) at 10uM” value of the first is higher: 36.6% for the first, 1.12% for the second.

Compared with `COc1ccc(CNC(=O)C2CCCN(c3ncnc4c3nc3n4CCCCC3)C2)cc1` (centres unmarked), `COc1cccc(CNC(=O)C2CCCN(c3ncnc4c3nc3n4CCCCC3)C2)c1` (centres unmarked) is lower in “hERG current change (%, negative = inhibition) at 10uM” value: -37.6% for the first, -55.6% for the second.

Compared with `COc1cccc(CNC(=O)C2CCN(c3ncnc4c3nc3n4CCCCC3)CC2)c1`, `O=C(NCc1ccccc1Cl)C1CCN(c2ncnc3c2nc2n3CCCCC2)CC1` is lower in “hERG current change (%, negative = inhibition) at 10uM” value: 16.7% for the first, -30.9% for the second.

First: O=C(NCC1CCN(Cc2cccc(Cl)c2)CC1)C1CCCN(c2ncnc3c2nc2n3CCCCC2)C1 (centres unmarked)
Second: O=C(NCC1CCN(Cc2ccccc2F)CC1)C1CCCN(c2ncnc3c2nc2n3CCCCC2)C1 (centres unmarked)
The “hERG current change (%, negative = inhibition) at 10uM” value of the first is lower: -44.5% for the first, -8.94% for the second.

First: O=C(NCc1cccc(Cl)c1)C1CCCN(c2ncnc3c2nc2n3CCCCC2)C1 (centres unmarked)
Second: O=C(Nc1ccccc1Cl)C1CCCN(c2ncnc3c2nc2n3CCCCC2)C1 (centres unmarked)
The “hERG current change (%, negative = inhibition) at 10uM” value of the first is lower: -73.5% for the first, -59.4% for the second.

Going from `O=C(Nc1cccnc1Cl)C1CCCN(c2ncnc3c2nc2n3CCCCC2)C1` (centres unmarked) to `O=C(Nc1cccnc1)C1CCCN(c2ncnc3c2nc2n3CCCCC2)C1` (centres unmarked), the “hERG current change (%, negative = inhibition) at 10uM” value rises from -42% to -36%.
